L3MBTL1 block – inhibitors of human L3MBTL1; Q9Y468; AlphaScreen L3MBTL1–H3K9me1 peptide binding; Potency, µM (doses to about 57.1 µM), without a hit: at the highest dose activity, negative = inhibition, hits mostly inhibitors; actives 0.66% (n = 230,000); AID 485360; also: potency is read from the fitted curve at half-maximal effect; % is scaled to controls: 0 for no effect and ±100 for the full control effect; nearly all actives have a fitted effect of over 60% in size
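AlphaScreen assay: L3MBTL1 (50 nM final) was preincubated 30 min at room temperature with biotinylated H3(1-15)K9me1 peptide (75 nM final), then 30 min with library compounds; streptavidin donor and nickel chelate acceptor beads (10 ug/mL final) added, 30 min dark.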
WRN helicase inh – blocks human WRN helicase. Q14191. WRN helicase unwinding, fluorescent forked duplex, kinetic. Potency, µM (titrated, usually from 114 µM), inactives show at the top dose activity change, negative = inhibition, actives largely listed as inhibitors. actives 0.46% (n = 360,000). AID 651768; also: potency is read from the fitted curve at half-maximal effect; % is scaled to controls: 0 for no effect and ±100 for the full control effect; nearly all actives have a fitted effect of over 55% in size
Target sequence (Q14191 whole entry, looked up): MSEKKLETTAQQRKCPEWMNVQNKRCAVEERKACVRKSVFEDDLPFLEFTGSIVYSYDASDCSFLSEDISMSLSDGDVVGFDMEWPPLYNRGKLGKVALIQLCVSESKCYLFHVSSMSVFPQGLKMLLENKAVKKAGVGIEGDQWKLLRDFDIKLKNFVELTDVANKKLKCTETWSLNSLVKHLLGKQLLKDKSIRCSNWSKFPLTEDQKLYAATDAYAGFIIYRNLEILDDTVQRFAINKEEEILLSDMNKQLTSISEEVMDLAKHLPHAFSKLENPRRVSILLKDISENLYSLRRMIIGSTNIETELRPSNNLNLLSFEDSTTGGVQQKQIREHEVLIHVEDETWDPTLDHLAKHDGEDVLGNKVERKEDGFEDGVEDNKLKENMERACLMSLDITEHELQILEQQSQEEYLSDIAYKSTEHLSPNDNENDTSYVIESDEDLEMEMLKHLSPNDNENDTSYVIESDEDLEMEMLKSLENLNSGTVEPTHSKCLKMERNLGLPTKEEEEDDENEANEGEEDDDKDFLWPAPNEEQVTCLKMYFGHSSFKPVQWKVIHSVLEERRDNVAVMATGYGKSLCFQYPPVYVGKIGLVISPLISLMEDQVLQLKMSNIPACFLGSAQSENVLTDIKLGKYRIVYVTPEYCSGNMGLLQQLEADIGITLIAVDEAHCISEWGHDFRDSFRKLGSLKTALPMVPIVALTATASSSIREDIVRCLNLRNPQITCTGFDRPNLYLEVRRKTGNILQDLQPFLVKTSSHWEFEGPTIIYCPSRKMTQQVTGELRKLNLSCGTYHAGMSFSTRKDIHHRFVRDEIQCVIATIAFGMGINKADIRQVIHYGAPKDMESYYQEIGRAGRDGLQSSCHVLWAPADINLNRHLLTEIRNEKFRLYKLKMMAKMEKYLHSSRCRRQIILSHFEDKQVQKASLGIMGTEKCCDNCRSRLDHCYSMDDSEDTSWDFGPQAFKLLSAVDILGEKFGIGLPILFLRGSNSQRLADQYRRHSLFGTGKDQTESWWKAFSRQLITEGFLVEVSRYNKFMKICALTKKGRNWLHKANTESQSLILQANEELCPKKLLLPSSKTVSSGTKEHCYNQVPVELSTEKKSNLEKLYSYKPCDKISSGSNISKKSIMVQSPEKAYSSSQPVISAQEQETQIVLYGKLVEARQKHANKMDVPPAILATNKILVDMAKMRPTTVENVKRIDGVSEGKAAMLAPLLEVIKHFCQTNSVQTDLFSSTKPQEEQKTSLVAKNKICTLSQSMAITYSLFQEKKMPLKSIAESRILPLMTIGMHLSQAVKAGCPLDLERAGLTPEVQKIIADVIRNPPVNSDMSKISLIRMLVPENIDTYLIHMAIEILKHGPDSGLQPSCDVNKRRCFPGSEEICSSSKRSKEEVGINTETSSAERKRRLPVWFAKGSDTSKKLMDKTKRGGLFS
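WRN at 20 nM final preincubated with compound 15 min at room temperature; reaction started with 100 nM fluorophore/quencher forked duplex oligonucleotide and 2 mM ATP final. Unwinding followed kinetically by red fluorescence (ex 525, em 598 nm).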
Pol eta inh-1 – blocks human DNA polymerase eta activity. Q9Y253. recombinant Pol eta, fluorescent DNA replication assay. Potency, µM (doses to about 114 µM), inactives show top-dose activity change, negative = inhibition, hits mostly inhibitors. actives 1.2% (n = 390,000). AID 588591; also: potency is read from the fitted curve at half-maximal effect; % is scaled to controls: 0 for no effect and ±100 for the full control effect
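Fluorescent replication assay: 50 nM final substrate added after a 15 min room-temperature compound preincubation with 10 nM enzyme. Signal taken at 0 min and again at 10 min.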
Pol beta inh – inhibitors of human DNA polymerase beta; Potency, µM (top dose mostly 114 µM), without a hit: at the highest dose activity change, negative = inhibition, hits mostly inhibitors; Pol beta primer extension/strand displacement, fluorescence kinetic; actives 1.3% (n = 340,000); AID 485314; P06746; also: potency is read from the fitted curve at half-maximal effect; % is scaled to controls: 0 for no effect and ±100 for the full control effect
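Reaction started by 50 nM substrate onto compound-treated Pol beta (10 nM, 15 min preincubation, room temperature); plates read at 0 min and 10 min. Normalized concentration-effect data fitted by four-parameter Hill equation.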
Pol kappa inh-1 – DNA polymerase kappa (human) inhibition; purified Pol kappa, fluorescent DNA synthesis assay, 10 min; Potency, µM (titrated, usually from 107 µM), inactives show at the top dose activity, negative = inhibition, actives largely listed as inhibitors; actives 0.53% (n = 400,000); also: potency is read from the fitted curve at half-maximal effect; % is scaled to controls: 0 for no effect and ±100 for the full control effect
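Fluorescent qHTS in 1536-well format: enzyme (10 nM) and compound sat 15 min at room temperature before 50 nM substrate (final) was added. Signal taken at 0 and 10 min; no-enzyme buffer wells were negative controls.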
Pol iota inh – inhibitors of human DNA polymerase iota. Potency, µM (top dose mostly 115 µM), for the others: at the highest dose activity, negative = inhibition, usual class: inhibitors. actives 1% (n = 390,000). Q9UNA4. AID 588590. Pol iota fluorescent replication assay, 10 min; also: potency is read from the fitted curve at half-maximal effect
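Pol iota at 10 nM preincubated 15 min with compounds at room temperature; reaction started with fluorescent substrate, 50 nM final. Fluorescence read kinetically at 0 and 10 min; buffer-only wells as negative control.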
GALK inh confirm – confirmation of human galactokinase (GALK) inhibitors. actives 70% (n = 150). Potency, µM (highest dose often 115 µM), without a hit: at the top dose activity, negative = inhibition, actives largely listed as inhibitors. shares compounds with Pol eta inh-1. AID 2015. purified GALK, Kinase-Glo ATP depletion luminescence
GALK redox cs – generates H2O2 by redox cycling, flagging GALK artifacts; shares compounds with Pol eta inh-1; Phenol red-HRP H2O2 redox cycling, absorbance 600 nm; Potency, µM (titrated, usually from 115 µM), inactives show at the highest dose activity change, negative = H2O2 signal, usual class: inhibitors; actives 40% (n = 150)
HEK293 tox – reduces HEK-293 cell viability in GALK counter-screen; Potency, µM (top dose mostly 46.1 µM), for the others: top-dose activity change, negative = cytotoxicity, actives largely listed as inhibitors; actives 10% (n = 170); AID 2547; shares compounds with Pol eta inh-1; HEK-293 viability, ATP luminescence (CellTiter-Glo), 24/48 h; also: potency is read from the fitted curve at half-maximal effect; % is scaled to controls: 0 for no effect and ±100 for the full control effect
Pol kappa inh-2 – Pol kappa (human) inhibition, cherry-pick confirmation | shares compounds with Pol eta inh-1 | purified Pol-kappa, fluorescent strand-displacement substrate | Potency, µM, hits mostly inhibitors | actives 76% (n = 920) | AID 720501; also: potency is read from the fitted curve at half-maximal effect
Pol eta inh-2 – confirmation of human DNA polymerase eta inhibitors; shares compounds with Pol eta inh-1; Pol eta primer extension, TAMRA/BHQ fluorescence, 10 min; Potency, µM, usual class: inhibitors; actives 64% (n = 2,600); also: potency is read from the fitted curve at half-maximal effect
Active calls of the source: *; u = inconclusive; x = no result given; [ ] = another dose, or the depositor's remark. In the library only some 2.5% were active in any assay of this set; here they are far more common. Calls follow the shape of the dose curve; as a rule, active = well fitted curve in the direction sought with a large enough effect; inconclusive = small, poorly fitted or top-dose-only effect, or another doubt; inactive = no such curve, though single readings can be large; an effect the other way counts as inactive or inconclusive.

SMILES	L3MBTL1 block	WRN helicase inh	Pol eta inh-1	Pol beta inh	Pol kappa inh-1	Pol iota inh	Pol eta inh-2	others
O=C(Cn1c(=O)n(Cc2ccc(Cl)cc2)c(=O)c2cccnc21)Nc1ccccc1C(F)(F)F	x	x	1%	26%	-1%	-7%	x
CSc1ccc(C(=O)C2CCCN(C(=O)CCc3cnn(C)c3)C2)cc1 (stereo not given)	x	-4%	-14%	14%	-12%	-4%	x
COC(=O)/C=C1\SC(=NC(=O)c2ccc(-c3ccccc3)cc2)NC1=O	-26%	-5%[11.6 µM]	50µM*	x	-33%	u	u
CN(C)c1nc2c(cnn2C)c(=O)[nH]1	x	1%	-21%	x	0%	57%	x
Cc1csc(=O)n1CCC(=O)OCC(=O)Nc1ncc(Cl)cc1Cl	-12%	-35%	22µM*	x	u	u	u	Pol kappa inh-2=21*
CNc1cc(-c2ccccc2C)ncn1	x	x	x	x	5%[60.1 µM]	x	x
Cc1nn(Cc2ccc(Cl)cc2)c(C)c1NC(=O)c1cc(-c2ccco2)on1	-2%	-4%	6%	1%	-30%	-22%	x
O=C(COC(=O)C1CC1)Nc1ncc(Cl)cc1Cl	u	u	28µM*	x	-38%	u	48*
Cc1ccccc1OCC(=O)N/N=C/c1sc(=O)n(Cc2cccc(C(=O)O)c2)c1Cl	-15%	-30%	u	u	-18%	u	u
COc1cc(/C=C/c2[nH]c(=O)[nH]c(=O)c2[N+](=O)[O-])cc([N+](=O)[O-])c1O	x	-13%[11.6 µM]	22µM*	u	-16%	u	60*	Pol kappa inh-2=u
COc1ccc(C2N=C(Nc3nc4ccccc4o3)NC3=C2C(=O)CC(C)(C)C3)cc1 (stereo not given)	x	x	x	x	-15%	9%	x	HEK293 tox=-16%
Cc1ccc(C(=O)N/N=C\c2ccc(-c3ccc(Cl)cc3)o2)cn1	-9%	-12%	-14%	2%	-8%	16%	x
COc1cc2ccccc2cc1C(=O)N(CCN(C)C)c1nc2ccc(Br)cc2s1	x	-11%[57.1 µM]	-2%	1%	-13%	3%	x
CCCCN(CC)S(=O)(=O)c1ccc(C(=O)Nc2nnc(-c3cccs3)o2)cc1	x	-8%	-21%	u	-9%	u	x
Cc1ccc(C)c(Nc2nc3c(S(=O)(=O)c4ccc(Br)cc4)nnn3c3ccsc23)c1	x	x	-25%	18µM*	u	45µM*	x	Pol kappa inh-2=21*
Cc1cccc(Nc2ccccc2C(=O)OCC(=O)NCc2ccco2)c1C	-16%	-19%[57.1 µM]	79µM*	1%	-9%	u	u
CC1=NN(c2ccc(C)cc2)C(=O)/C1=C/c1ccc(-c2cc([N+](=O)[O-])ccc2O)o1	32µM*	u	20µM*	7.1µM*	79µM*	20µM*	u	Pol kappa inh-2=17*
C/C=C\C=C/C(=O)Nc1cccc(C2=NOC3(C2)C[C@@H](C(N)=O)N(C(=O)C2(C)CC2)C3)c1 (stereo not given in full)	x	-9%[11.6 µM]	u	29%	-13%	45µM*	67*
CCC(C)NC(=O)CSc1nc2cc3c(cc2c(=O)n1CCCC(=O)NCc1ccc2c(c1)OCO2)OCO3 (stereo not given)	x	x	-10%	3%	-1%[60.1 µM]	15%	x
Cc1ccc2c(c1)C1CN(C)CCC1N2S(=O)(=O)c1ccc(C(C)C)cc1 (stereo not given)	0%	1%	-15%	x	-17%	2%	x
O=C(N/N=C1\CCCc2oc(C(=O)O)cc21)c1ccccc1	2%	-11%	3%	9%	-11%	-6%	x
Cc1ccccc1NC(=O)CSc1nc2ccccc2c2nc(CCn3c(C)nc4ccccc43)nn12	x	x	-10%	-15%	-1%[60.1 µM]	16%	x
COc1cc(/C=C2\C(=O)ON=C2c2ccccc2)cc(Br)c1O	x	u	45µM*	2%	2%	u	x	GALK inh confirm=38µM*;GALK redox cs=-2%;HEK293 tox=-17%
O=C(O)COc1ccccc1C(Nc1ccccn1)c1cc(Cl)c2cccnc2c1O (stereo not given)	13%	u	50µM*	-6%	-14%	-8%	u
CC(=C/C(=O)O)/C=C/c1ccco1	u	-8%[11.6 µM]	u	u	u	89µM*	u
SMILES	L3MBTL1 block	WRN helicase inh	Pol eta inh-1	Pol beta inh	Pol kappa inh-1	Pol iota inh	Pol eta inh-2	others
COc1ccc(/C=C2/SC(=O)N(CCNC(=O)CC(NC(C)=O)c3ccccc3)C2=O)cc1 (stereo not given)	0%	-2%	4%	1%	-15%	18%	x
CC(=O)c1ccc(NC(=O)Nc2ccc3snnc3c2)cc1	x	x	u	u	-24%	89µM*	x	Pol kappa inh-2=u
COc1ccccc1-c1ccc(Nc2ccc(C(=O)N3CCOCC3)cc2)nn1	-1%	12%	-17%	-9%	-2%	-1%	x
Cc1cccc(NC(=S)NC(=O)/C=C/c2ccco2)c1	-27%	u	50µM*	32µM*	79µM*	20µM*	u
COc1ccc(OC)c(NC(=O)NNC(=O)COc2ccc(-c3ccccc3)cc2)c1	x	-23%	-17%	30%	-5%	17%	x
CC1(C)CC(=O)C2=C(C1)NC(Nc1nc3ccccc3o1)=NC2c1cccc(O)c1 (stereo not given)	x	x	x	x	-6%	23%	x	HEK293 tox=u
CC1(C)CC(=O)C2=C(C1)NC(Nc1nc3ccccc3o1)=NC2c1cccc(F)c1 (stereo not given)	x	x	x	x	-23%	36%	x	HEK293 tox=-3%
Cc1cc(N)n(-c2ccc(Oc3ccccc3)c(S(=O)(=O)O)c2)n1	u	-36%	18µM*	14µM*	u	u	x	Pol kappa inh-2=u
COc1ccc(C(=O)CCC(=O)Nc2ccc(N3CCN(C)CC3)cc2)cc1OC	-3%	-10%	-9%	x	-1%	-10%	x
